Source: the supplement of paper PMC12632987

T1: USP38, Q8NB14
T1 chain: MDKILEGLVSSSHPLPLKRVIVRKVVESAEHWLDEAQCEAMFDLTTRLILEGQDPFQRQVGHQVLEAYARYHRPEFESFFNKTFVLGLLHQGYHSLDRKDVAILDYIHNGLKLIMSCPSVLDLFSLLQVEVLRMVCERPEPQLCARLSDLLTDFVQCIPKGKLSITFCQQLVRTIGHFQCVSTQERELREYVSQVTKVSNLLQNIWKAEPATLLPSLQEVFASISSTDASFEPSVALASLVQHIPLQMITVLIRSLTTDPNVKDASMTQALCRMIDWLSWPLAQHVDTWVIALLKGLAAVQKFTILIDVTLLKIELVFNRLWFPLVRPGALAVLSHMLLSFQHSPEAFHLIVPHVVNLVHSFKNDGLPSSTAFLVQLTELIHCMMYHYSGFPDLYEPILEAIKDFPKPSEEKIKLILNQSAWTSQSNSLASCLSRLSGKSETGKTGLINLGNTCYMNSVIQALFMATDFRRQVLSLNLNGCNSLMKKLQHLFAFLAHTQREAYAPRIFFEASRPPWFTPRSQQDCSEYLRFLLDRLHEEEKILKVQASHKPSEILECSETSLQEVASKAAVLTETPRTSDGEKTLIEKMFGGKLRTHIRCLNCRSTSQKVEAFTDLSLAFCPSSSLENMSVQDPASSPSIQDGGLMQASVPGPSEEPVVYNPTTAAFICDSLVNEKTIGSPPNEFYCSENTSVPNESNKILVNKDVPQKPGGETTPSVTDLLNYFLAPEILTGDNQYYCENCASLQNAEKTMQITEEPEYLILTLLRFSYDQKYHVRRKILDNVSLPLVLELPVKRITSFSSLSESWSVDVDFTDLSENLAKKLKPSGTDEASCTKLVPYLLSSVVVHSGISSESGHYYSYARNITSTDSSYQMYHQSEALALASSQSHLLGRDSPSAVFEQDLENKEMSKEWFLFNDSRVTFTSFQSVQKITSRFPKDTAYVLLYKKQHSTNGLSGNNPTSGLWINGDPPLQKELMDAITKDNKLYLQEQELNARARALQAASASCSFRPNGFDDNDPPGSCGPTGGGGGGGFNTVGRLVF


Legend:
UCHL1, P09936 = assay: median log2 fold change of GCK-ALFA target abundance (FLAG IP / Myc IP barcode read proportion) (log2 ratio); each designed protein is fused to an ALFA-tag nanobody in HEK293 cells to bring the named protein to FLAG-tagged glucokinase (GCK); Myc marks an untargeted standard; higher = target protein stabilised (more abundant); settings: target protein: 3xFLAG-MCP-GCK-ALFA reporter; HEK293 landing pad (RPLP)
Chain of UCHL1, P09936 (P09936 whole entry, looked up, the tested form may be a part): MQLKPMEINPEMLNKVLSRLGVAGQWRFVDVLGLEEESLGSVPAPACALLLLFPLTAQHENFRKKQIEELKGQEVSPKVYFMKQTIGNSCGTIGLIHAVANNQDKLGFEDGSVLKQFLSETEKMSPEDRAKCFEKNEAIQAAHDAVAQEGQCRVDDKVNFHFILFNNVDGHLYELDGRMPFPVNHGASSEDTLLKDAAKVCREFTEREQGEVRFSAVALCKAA
Outline: (§1)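 The readout is target abundance, the per-binder median log2 ratio of FLAG to Myc barcode read proportions. It came from HEK293 landing-pad cells carrying a recombined ALFA-nanobody-fused binder library, induced with 2 μg mL^−1 doxycycline and transfected with a plasmid for a FLAG-tagged target and a Myc-tagged standard. After 48 h, lysates were immunoprecipitated with anti-FLAG and anti-Myc, and circular RNA barcodes were reverse transcribed, amplified and sequenced. Each barcode needed a proportion of at least 10^−7 in both replicates and each binder at least 3 barcodes per replicate, a pseudocount of 10^−6 was added, and the replicates were pooled.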

USP38, Q8NB14 = target: T1, USP38, Q8NB14; assay: as above; settings: target protein: 3xFLAG-MCP-GCK-ALFA reporter; HEK293 landing pad (RPLP)
Outline: as §1

Row | Binder | median log2 fold change (UCHL1, P09936) | median log2 fold change (USP38, Q8NB14)
1 | uchl1_2_7571 (protein) ETVFVGVLVTLRARDAETGKEYRSRRTFIFTEDSIEALAEEIRELALAFQADVGVPVTVDIHIYSTKKEVVEKTKKVLEEMAKELAKEGITVNITGTVVK | -0.528 | –
2 | uchl1_2_7572 (protein) KTVFVGVKVTLTAYDEKTGKTYKSTRTLIFTESALEAAAKEIEELALNFQDAVGVPVKVDVHVVSTDEEVLKRLKELLEKMAKKLAKKGIEVNISGEVVK | -0.571 | –
3 | uchl1_2_7573 (protein) KTVFVGIKVTLEAYDEKTGKTYRSTRTLIFTEEALEKAAEEVKELALNFKDAVGVPVTVNVHIVSTDEEVLERLKKLLEEMAKELAKEGITVNISGEVVK | -0.366 | –
4 | uchl1_89_7574 (protein) DPRLDPATAARLRAIAERTEAALRRILTKAGVPQATIDAFLALVRAAADTTIADRAAAPAQLAALEAALRALTARVDPATAANVRLAMGPLLRLLEGVAQ | -0.0395 | –
5 | uchl1_89_7575 (protein) EAARREAARARLRRILAATEARVAALLARLGEVPPELAAARDAFFAAARAAIDDPATAAAALAAAEAAARRLVELAPPEYRASFRLATGRLLNALRGWAA | 0.127 | –
6 | uchl1_89_7576 (protein) AEARAQAARARLRAVLAATRAEVERLLARLGEVDPALRAAFDAFFAAAEAAIADPSTAAAALAAAEAAARRLVELAPPEYRASFRLATGRLLNLLRGYAA | -0.0383 | –
7 | uchl1_89_7577 (protein) EEERLEAARERLRRILARTRAEVERLLARLGEVPPELRAALDAFFAAAEAAIADPSTAEAALAEAEAAARRLVELAPPEYRASFRLALGRLVNALLGYAA | 0.111 | –
8 | uchl1_89_7578 (protein) EAARLAAARARLRRVLAATRAEVERLLARLGEVPPELRAAFDAFFAAAEAAIADPSTAAEALAAAEAAARRLVELAPPEYRASFRLATGRLLNALRGYAA | 0.184 | –
9 | uchl1_89_7579 (protein) EEERLARARERLRRVLAATRAELARLEARIGEVSPELAAARDALFAAAEAAIADPALAAAQLEAAEAAARRLVALTPPELRASVRLATGRLLNRLLGYAA | -0.16 | –
10 | uchl1_89_7580 (protein) EEERLRRARERLRRVLEATRAEVERLIARLGEPDPALVAAAEELFAAAEAALEDPERAAEYLARAEAAARRLVELAPPERRASFRLAVGRLVNTLLGYAA | 0.043 | –
11 | uchl1_89_7581 (protein) EAARLERAKAKLRAVLAATRAALDRLIARLGEPDPALVAARDALFAAAEAAIADPARAAEYLARAEAAARRLVELAPPERRASFRLAAGRLVNTLLGFAA | -0.302 | –
12 | uchl1_89_7582 (protein) EEERLARAREHLRRVLAKTRAALDRLIARLGEPDPELVAAHEELLAAAEAAIADPERAEEYLAKAEEAAVRLVELAPPERRASFRLAVGRLINTLLGYAA | -0.405 | –
13 | uchl1_89_7583 (protein) EEEREAAARARLRAILAATRAALERLIARWGVRDPEAQAALDALFANAERAIADPSTAAEALAKAEEAARRLLALAPPEKRADVRLATGRLLNALLGYVA | -0.0264 | –
14 | uchl1_89_7584 (protein) EEARRAAARERLRRVLAATRERLEALMAKWGVADPEAVAALEELFRHAELAIEDPERAEEALAKAEEAAKRLLALAPEERRADVRMATGRLLNRLLGYVA | -0.114 | –
15 | uchl1_89_7586 (protein) EEERLAAARARLRRILAATRAELERLIASLGVRDPALEAALAAFFAHARRAIEDPATAEEALAAAEAAARELLALAPPEKRADFRLATGRLLNALLGYRA | 0.158 | –
16 | uchl1_89_7587 (protein) EEARREAARARLERVLAKTRARLEALLARMGAPDPAMVAALDALFDAARTALADPATAEAALAEAEAAARRLVELAPEEVKASVRLATGRLVIALRGYLA | -0.0889 | –

Row | Binder | median log2 fold change (UCHL1, P09936) | median log2 fold change (USP38, Q8NB14)
17 | uchl1_89_7588 (protein) EEERRRAARERLERVLAATRARLEALLARLGEPDPALVAALEALFAAARRALEDPATAAEALAAAEAAARRLVELAPPEVRASVRLAVGRLVNRLRGYVA | -0.164 | –
18 | uchl1_89_7589 (protein) AAAREAAARARLEAVLAKTRAELERLLARLGAPDPEMVAALEALFDAARRALADPETAEAALAETEAAARRLVELAPEEVRASVRLAVGRLVIALEGYRA | 0.16 | –
19 | uchl1_89_7590 (protein) EEAKAKAARARLERVLAATEAALRRLLARLGAPDPALVAALDALLAAARAALADPATAAAHLAAAEAAARRLVELAPPEVRASVRLATGRLVNALRGYVA | -0.00562 | –
20 | uchl1_89_7591 (protein) EAERLERARAHLREVLARTRERVEAIIARLGEPDPALVAARERVFAAAERAIADPARAAEYVAEAEAAARELVALAPPEFRSDFRMALGRLINRLLGYAA | 0.0711 | –
21 | uchl1_89_7592 (protein) DAARLAAARARLRRVLERTRARVEAIIARLGRPDPAMVAAAEAVFAAAERAIADPARAAEWVARAEAAARELVALAPPEYRSDFRMALGRLVNALLGYAA | -0.157 | –
22 | uchl1_89_7593 (protein) EEARLAAARAKLREVLARTRAAVEAILARLGEPRPELVALLDAIFEAAEKAIADPAKAEEYVEKAEAAAREFVELAPEEFRSDFRMALGRLINRLLGYAA | 0.0394 | –
23 | uchl1_89_7594 (protein) EEERLAAARAYLRRVLAETRARVEAILARLGRPDPALVAAAEAIFEAAELAIEEPERAEEYVARAEEAARQLVELAPPEYRADFRMALGRLINRLRGYAA | 0.173 | –
24 | uchl1_89_7595 (protein) AAERAAAARARLRRVLAATRAELDRLVARMGERDPELLAALEAFFAAAEAALADPSTAAAALAAAEAAAKRAVELAPERYRASFRLALGRLLNALRGYVA | -0.1 | –
25 | uchl1_89_7596 (protein) EEERRAAARARLRRVLAATRAKLEELIARMGERDPELLAELEAFFAAAEAALEDPETAEAALAAAEEHAVRAVELAPEEYRASFRLALGRLLNALLGYVA | -0.537 | –
26 | usp_38_diff_out_10_51_1 (protein) SVEEAKKRIEELMKEVEEVFKTGSDGEILRKSLNALNELTEIAKEYPEVKEEVIEAMVRIVELTKPNPELYEDMTFAARFKAATVSDEVAEKVREKIAAL | – | 0.235
27 | usp_38_diff_out_10_51_2 (protein) SVEEAREEIEELLEEVEEVFKTGSLDEQLRAGLNALNRLREIALEYPEVEEEVIEAMVRIVELAKPNPELYEDMKFAARFKAATVNDEVAERVRERIDAL | – | 0.0864
28 | usp_38_diff_out_10_51_3 (protein) SREEEAERLLEEMEELVEKIKTSDLKTATAYFYQLINLTARLEALDPSYAERALELLKEAAKELLEKGGDKEDIIFALRFKAAATGSKVLEKAAEYVEKL | – | 0.18
29 | usp_38_diff_out_11_94_49 (protein) DEEIETNLFLMRYQFSQIVDLALTIDRETAAKVLRLANEAMEILKSGGPLEEVNKKLEEIKKVFNEAAAKSKENTEKLTAEANALLEKAKEYAEKAIKLR | – | 0.33
30 | usp_38_diff_out_13_133_50 (protein) SMEEEEKKEALKKFEELIKEAREAIEKAKKALEEGDLDKAWEYLGKAAGLLMEARELRTRELRDDPELYKEAKKKLEEVEKELNEVIDKVVEAEEKAFLA | – | 0.322
31 | usp_38_diff_out_13_133_51 (protein) AAKEEALAAAQARFDALLADAQAAIDAAEAALAAGDLDAAWAAVGRAAGLLREAREHRTRELRDDPAAYAAAQARLDAVEKRLNAVIDRVAAAERARFLA | – | 0.142
32 | usp_38_diff_out_13_133_52 (protein) AEEEEELKRRKEEFDKLIAEARKAIKDAKAALAAGDLDAAWAAAGKAAGLLMKAREHRTEKLRDDPELYEEAKKKLDEVEKELNEVIDAIVAAERERFLA | – | 0.302
